# Experimental data reported in PubChem BioAssay (EPA / NIEHS).
# A structure can be active in one record and inactive in another. Activity calls are given as the source filed them. The calls were made as follows: active = hit-call score of the fitted dose curve at least 0.9, where 1 is the maximum; inactive = score below 0.9.
# Assay: ATG_Oct_MLP_CIS: Attagene CIS-FACTORIAL HepG2 Assay for human Octamer-Binding Transcription Factor (Oct) (AID 2282993)
# Conditions: HepG2 Attagene cis-factorial Oct reporter, mRNA; actives raise or lower the signal
# Method: ATG_CIS is a cell-based, multiplexed-readout assay that uses HepG2, a human liver cell line, with measurements taken at 24 hours after chemical dosing in a 24-well plate.ATG_Oct_MLP_CIS is one of 52 assay component(s) measured or calculated from the ATG_CIS assay. It is designed to make measurements of mRNA induction, a form of inducible reporter, as detected with fluorescence intensity signals by Reverse transcription polymerase chain reaction (RT-PCR) and Capillary electrophoresis technology.Data from the assay component ATG_Oct_MLP_CIS was analyzed into 1 assay endpoint. This assay endpoint, ATG_Oct_MLP_CIS, was analyzed with bidirectional fitting relative to DMSO as the negative control and baseline of activity. Using a type of inducible reporter, measures of mRNA for gain or loss-of-signal activity can be used to understand the reporter gene at the transcription factor-level as they relate to the gene POU2F1. Furthermore, this assay endpoint can be referred to as a primary readout, because this assay has produced multiple assay endpoints where this one serves a reporter gene function. To generalize the intended target to other relatable targets, this assay endpoint is annotated to the dna binding intended target family, where the subfamily is POU domain protein.
# Human liver HepG2 cells are transiently transfected with multiple reporter transcription units (MRTUs) in 6-well plates using FuGene 6 reagent (Roche; 3 ml FuGene/1 mg DNA). The MRTU constructs are regulated by a cis-regulating element (promoter). […] A major difference between the CIS and TRANS system is that in CIS activities of endogenous TFs are measured, whereas the TRANS assay evaluates changes in activities of exogenous, chimeric NR-Gal4 proteins. […] At the end of 24 hour incubation, total RNA was isolated using TriZol reagent (Invitrogen). The isolated RNA is then reverse-transcribed using oligo(dT) primer and Mo-MLV reverse transcriptase (Invitrogen) with DNAse I (Ambion) treatment for 30 min. The one-tenth of the produced cDNA was amplified by PCR using Taq DNA polymerase (Invitrogen) and two reporter sequence-specific primers. The PCR products were fluorescently labeled by primer extension with 6-arboxyfluorescein (6-FAM) 5'-labeled reporter sequence-specific primer (2 min at 95 C, 20 s at 68 C and 10 min at 72 C) and these products were digested with 5U of HpaI (New England Biolabs) for 2h at 37 C. The fragments were purified using Qiaquick PCR columns (Qiagen), analyzed on an ABI 3130xL genetic analyzer (Applied Biosystems) with peak positions identified by using a set of X-rhodamine (ROX)-labeled MapMarker1000 molecular weight standards (BioVentures). The raw capillary electrophoresis data was processed using Attagraph software (Attagene).
Compound,outcome,AC50
CC(O)CN (stereo not given),inactive,
CCCCOCCOCCO,inactive,
CCC=C(C)C=O,inactive,
CCCCOC(=O)C(C)OC(=O)CCC (stereo not given),inactive,
CCCCCCCOC(C)=O,inactive,
CC(C)COC(=O)c1ccccc1,inactive,
C=C(C)C(=O)OCCN(C)C,inactive,
C=C(C)C(=O)OCCOCCOC(=O)C(=C)C,inactive,
CCOC(=O)CC1(C)OCC(C)O1 (stereo not given),inactive,
CC(C)(O)C(=O)c1ccc(OCCO)cc1,inactive,
COC(=O)C(C)Oc1ccc(Oc2ncc(C(F)(F)F)cc2Cl)cc1 (stereo not given),inactive,
O=C(OCc1ccccc1)c1ccccc1O,inactive,
CCCCCCOc1ccc(O)cc1,,33.4 µM (active)
CCCCCCCCCC(=O)OCC,inactive,
CC/C(=C(\c1ccccc1)c1ccc(OCCN(C)C)cc1)c1ccccc1,inactive,
CCCO,inactive,
C#C[C@]1(O)CC[C@H]2[C@@H]3CCc4cc(O)ccc4[C@H]3CC[C@@]21C,inactive,27.1 µM (active) [middle of 4 runs]
OC[C@@H](O)[C@H](O)[C@@H](O)[C@@H](O)CO,inactive,
CCCCCCCCOC(C)=O,inactive,

Compound,outcome,AC50
C=C(C)CCCC(C)CCO (stereo not given),inactive,
CCCCCCCCCCCCCCCCCC(=O)OCCCCCCCCCCCCCC(C)C,inactive,
CCCCN(CCCC)CCCCCCN(CCCC)CCCC,inactive,
CCCC(O)C(CC)CO (stereo not given),inactive,
CC(=O)CC(C)(C)C1CCCCC1,inactive,
CC(C)(CO)CO,inactive,
O=C(c1ccc(OCCN2CCCCC2)cc1)c1c(-c2ccc(O)cc2)sc2cc(O)ccc12,inactive,8.87 µM (active) [middle of 4 runs]
CC12CCC(C1)C(C)(C)C2O (stereo not given),inactive,
NC(=O)c1cnccn1,inactive,
Cc1ccccc1S,,98.5 µM (active)
c1ccc(Sc2ccccc2)cc1,inactive,
CCOC(=O)C=Cc1ccccc1,inactive,
NS(=O)(=O)c1cc(C(=O)O)c(NCc2ccco2)cc1Cl,inactive,
CC(=O)Nc1cc(S(=O)(=O)O)cc2cc(S(=O)(=O)O)c(N=Nc3ccccc3)c(O)c12,inactive,
O=C(O)c1cc2ccccc2cc1O,inactive,
Nc1ccn([C@H]2CC[C@@H](CO)O2)c(=O)n1,inactive,
CC(=N[Si](C)(C)C)O[Si](C)(C)C,inactive,
C[N+](C)(C)CCO,inactive,
C1COCO1,inactive,
